Source: PMC4336329 (PLoS ONE, 2015)
In all, about 310,000 compounds went through this assay and about 14,000 (4.5%) showed an effect of 50% or more. Effects have a minus sign here. The sample as a whole holds a higher share of strong results than the screen did.

Target: human ether-à-go-go-related gene (hERG) potassium channel (human, UniProt Q12809)
Experiment: primary screen, population patch clamp on CHO cells stably expressing hERG; higher = less effect of the substance
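Further: peak tail current of the secondary pulse compared with the same well before compound.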

Sequence of human ether-à-go-go-related gene (hERG) potassium channel (Q12809 whole entry, looked up): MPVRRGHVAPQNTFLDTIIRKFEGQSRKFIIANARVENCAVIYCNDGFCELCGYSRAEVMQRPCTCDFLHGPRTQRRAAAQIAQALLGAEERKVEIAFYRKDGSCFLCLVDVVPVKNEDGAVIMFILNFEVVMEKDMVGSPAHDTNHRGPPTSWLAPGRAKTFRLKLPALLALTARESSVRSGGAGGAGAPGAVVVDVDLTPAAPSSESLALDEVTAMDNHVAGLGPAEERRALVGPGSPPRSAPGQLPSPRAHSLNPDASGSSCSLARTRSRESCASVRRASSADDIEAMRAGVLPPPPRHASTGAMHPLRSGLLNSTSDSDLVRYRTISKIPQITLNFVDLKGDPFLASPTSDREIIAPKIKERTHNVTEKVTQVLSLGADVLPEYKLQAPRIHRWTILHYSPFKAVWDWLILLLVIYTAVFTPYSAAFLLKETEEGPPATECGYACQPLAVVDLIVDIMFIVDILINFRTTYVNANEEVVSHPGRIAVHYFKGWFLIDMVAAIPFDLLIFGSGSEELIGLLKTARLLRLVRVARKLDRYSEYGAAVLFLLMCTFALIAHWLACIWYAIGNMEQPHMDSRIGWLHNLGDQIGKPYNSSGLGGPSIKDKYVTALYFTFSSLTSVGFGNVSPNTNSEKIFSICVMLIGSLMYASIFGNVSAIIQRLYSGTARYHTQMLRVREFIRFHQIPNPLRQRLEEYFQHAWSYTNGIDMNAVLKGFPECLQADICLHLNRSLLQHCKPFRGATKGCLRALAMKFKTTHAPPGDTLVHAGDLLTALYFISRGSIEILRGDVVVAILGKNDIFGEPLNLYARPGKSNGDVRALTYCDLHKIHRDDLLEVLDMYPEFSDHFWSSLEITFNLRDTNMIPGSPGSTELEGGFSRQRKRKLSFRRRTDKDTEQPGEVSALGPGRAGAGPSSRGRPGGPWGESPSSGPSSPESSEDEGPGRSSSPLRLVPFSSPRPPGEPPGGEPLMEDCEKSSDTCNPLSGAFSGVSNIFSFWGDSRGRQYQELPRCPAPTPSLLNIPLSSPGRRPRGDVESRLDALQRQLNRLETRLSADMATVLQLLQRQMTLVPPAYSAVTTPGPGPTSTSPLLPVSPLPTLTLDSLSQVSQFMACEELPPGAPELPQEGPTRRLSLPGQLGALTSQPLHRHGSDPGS

Row | SMILES | hERG current change (%, negative = inhibition) at 10uM
1 | COc1cccc(-n2cc(C(=O)NCCCOC(C)C)c3ccccc3c2=O)c1 | -6.95%
2 | O=C(CSc1nnnn1-c1ccccc1)NCC1(N2CCCCC2)CCCCC1 | -62.3%
3 | CCOC(=O)c1cnc2c(OC)cccc2c1N1CCN(c2ccc(OC)cc2)CC1 | -47.1%
4 | COc1ccc(-n2cccc2/C=C/[N+](=O)[O-])cc1 | -50.4%
5 | CCOc1cc(CN2CCN(C(=O)Cc3ccccc3)CC2)ccc1OC.O=C(O)C(=O)O | -37.6%
6 | CC(=O)Oc1ccc(-c2cc3ccccc3oc2=O)cc1 | 0.436%
7 | CCN(CC(=O)Nc1cc(Cl)ccc1-n1cncn1)Cc1nc2ccccc2c(=O)[nH]1 | -60.3%
8 | COc1ccc(/C=C/C(=O)NCCNC(=O)c2ccccc2)cc1OC | -8.61%
9 | Oc1cccc(C2c3[nH]c4ccccc4c3CCN2Cc2ccoc2)c1 (centres unmarked) | -29.6%
10 | Cc1nc2ccccc2n1C1CCN(CC(=O)Nc2ccccc2Br)CC1 | -25%
11 | CCn1cc([N+](=O)[O-])c(C(=O)N2N=C(c3ccc4ccccc4c3)CC2c2ccccc2O)n1 (centres unmarked) | 3.19%
12 | CCOc1ccc(Nc2nc(N)nc(CSC(=S)N3CCOCC3)n2)cc1 | -2%
13 | CCOCCCNC(=O)C1CCN(S(=O)(=O)c2ccc3nc4c(c(C(=O)O)c3c2)CCCCC4)CC1 | 49.4%
14 | O=C(Cc1ccccc1)Nc1ccc(N2CCOCC2)cc1N1CCOCC1 | -0.646%
15 | COc1ccc2nc(C)cc(N/N=C/c3ccccc3)c2c1 | -17.1%
16 | CCn1c(COc2ccc(=O)n(-c3ccccc3)n2)nnc1SCc1ccccc1 | -48.2%
17 | CCCN1CCCC(C(=O)c2cc(C)c(OC)c(C)c2)C1 (centres unmarked) | -3.65%
18 | CN(C)CCCN(C(=O)c1ccc(S(=O)(=O)N2CCCCCC2)cc1)c1nc2c(F)cccc2s1.Cl | -66.2%
19 | Cc1cccc(-c2nc3ccccc3c(=O)n2NC(=O)/C=C/c2ccc([N+](=O)[O-])cc2)c1 | -60.7%
20 | Cc1ccc(C)c(OCC(=O)N(Cc2nnc(-c3ccccc3Cl)o2)C2CC2)c1 | -20.9%
21 | Cc1ccccc1NC(=O)/C(=C\c1cccs1)NC(=O)c1ccco1 | -7.17%
22 | CC(=O)Oc1ccc2c(=O)oc(-c3ccc([N+](=O)[O-])cc3)nc2c1 | 1.56%

Row | SMILES | hERG current change (%, negative = inhibition) at 10uM
23 | O=C(O)c1cc(N2C(=O)C3CC=CCC3C2=O)ccc1NCc1cccnc1 (centres unmarked) | 15%
24 | COc1cccc(CN2CCN(C(=O)c3ccc(-c4ccccc4)cc3)CC2)c1OC.O=C(O)C(=O)O | -5.41%
25 | Cc1cc2nc3n(c2cc1C)CC1CC(C(=O)NCc2ccco2)N(C)C31 (centres unmarked) | -29%
26 | CCOC(=O)COn1c(=O)c(=O)n(OC)c2ccccc21 | 17.8%
27 | O=C(Nc1c2c(nn1-c1ccccc1)CS(=O)C2)c1ccc(S(=O)(=O)N2CCOCC2)cc1 (centres unmarked) | 17.4%
28 | Cc1ccccc1OCCOCCN1CCCCCC1.O=C(O)C(=O)O | -29.3%
29 | CCc1cccc2c(C(=O)COC(=O)c3nn(C)c(=O)c4ccccc34)c[nH]c12 | -65.6%
30 | NC(=O)C1CC(=O)N(c2ccc(OCc3ccc([N+](=O)[O-])cc3)cc2)C1 (centres unmarked) | -30.8%
31 | O=C1C2CCCCN2C(=O)N1CCCCN1CCN(c2cccc(Cl)c2)CC1 (centres unmarked) | -60.6%
32 | CN(CCCC1CCCC1)C(=O)CCc1nnc(-c2ccccc2)o1 | -22.7%
33 | Cc1ccc(NC(=O)Cn2cnc3ccccc32)cc1C | -3.44%
34 | CCOC(=O)c1ccc(NC(=O)CN2CCN(Cc3ccccc3)CC2)cc1 | -51%
35 | COc1ccc(C(=O)Nc2cccc(/C=C(\CCC(=O)O)c3nc4ccccc4s3)c2)cc1 | 8.59%
36 | COc1cnn(-c2ccc([N+](=O)[O-])cc2)c(=O)c1Cl | -2.52%
37 | O=C(C1CCCN(S(=O)(=O)c2cc(Cl)ccc2Cl)C1)N1CCCCCC1 (centres unmarked) | -62.4%
38 | CC(C)C(NS(=O)(=O)c1ccc2c(c1)oc(=O)n2C)C(=O)N1CCN(C2CCCCC2)CC1 (centres unmarked) | 2.88%
39 | COc1ccc(OCC(=O)Nc2nnc(C)s2)cc1 | 9.71%
40 | Cc1c(OC(C)C(=O)NCC(O)c2ccccc2)ccc2c3c(c(=O)oc12)CCC3 (centres unmarked) | -13.3%
41 | Cc1ccc(Nc2nc(NCCCN3CCOCC3)nc(N)c2[N+](=O)[O-])cc1C | -5.15%
42 | COc1ccc(CNc2ccc3c(c2)ncn3C)cc1OC | 15.8%
43 | COc1ccc(/C=C/C(=O)NCc2cn(C)nc2C)cc1COc1ccc(Br)cc1 | 7.33%
44 | NC(=O)COC(=O)CSc1cccc2cccc(Cl)c12 | 14.8%

Row | SMILES | hERG current change (%, negative = inhibition) at 10uM
45 | O=C(Nc1ccccc1N1CCN(C(=O)c2ccccc2)CC1)c1ccc2c(c1)OCO2 | -60.7%
46 | Clc1ccc(-c2cnc3n2CCCCC3)cc1 | -46.4%
47 | O=C(CCN1C(=O)/C(=C/c2ccco2)SC1=S)Nc1ccc(C(=O)O)c(O)c1 | 25.1%
48 | COc1ccc2c(c1)NC(c1ccc(N(C)C)cc1)c1cccn1-2 (centres unmarked) | 12.5%
49 | O=C(COc1ccccc1Br)NCCc1nc2ccccc2[nH]1 | -65.3%
50 | CCOC(=O)C1CCCN(S(=O)(=O)c2ccc(-n3cnnn3)c(C)c2)C1 (centres unmarked) | -11.3%
51 | Nc1c(C(=O)NCc2ccc(F)cc2)c2nc3ccccc3nc2n1CCCN1CCOCC1 | 0.0395%
52 | CCN1C(=O)C2(Nc3ccccc3-c3nc4ccccc4n32)c2cc(OC)ccc21 (centres unmarked) | -4.35%
53 | COc1cc(C2Nc3ccccc3C(=O)N2c2ccccc2)c(Br)cc1OCC(=O)O (centres unmarked) | 0.108%
54 | COC(=O)c1cc(S(=O)(=O)NCc2ccc(Br)cc2)c[nH]1 | -16.1%
55 | Clc1ccccc1OCCCCN1CCCCC1 | -8.1%
56 | Cc1cc(C)n(Cc2ccc(C(=O)O)o2)n1 | 11.5%
57 | CCN(CC(=O)NCc1cccs1)S(=O)(=O)c1cccc(C(C)=O)c1 | 0.039%
58 | CC(=O)NCCC(=O)Nc1cc(S(=O)(=O)N2CCCCC2)ccc1Oc1cccc(C)c1 | -68%
59 | O=C(CCC(=O)N(CC(=O)NC1CCCCC1)c1ccc(F)cc1)Nc1nccs1 | -73.7%
60 | Cc1c(C(=O)N2CCN(c3ccc([N+](=O)[O-])cc3)CC2)sc2ncn(CC(=O)N3CCOCC3)c(=O)c12 | -62.2%
61 | C=CCSc1nnc(C)c(/C=C/Nc2ccc(Cl)cc2)n1 | -9.44%
62 | O=C(Nc1ccc(Cl)c(C(F)(F)F)c1)NC1CC2CCCC(C1)N2C1CC1 (centres unmarked) | -10.1%
63 | O=C(Cc1c(Cl)cccc1Cl)N1CCN(Cc2ccccc2)CC1 | -0.0324%
64 | CCCCC1CC(/C(C)=N/NC(N)=O)OC1=O (centres unmarked) | -6.35%
65 | Cc1nc(SCC(=O)c2ccc(F)cc2)c([N+](=O)[O-])[nH]1 | 27.3%
66 | O=c1c(Cc2ccc(F)cc2)c(O)ccn1Cc1ccc(Cl)cc1Cl | 6.08%

Row | SMILES | hERG current change (%, negative = inhibition) at 10uM
67 | Nc1c(N2CCN(c3ccccc3)CC2)c2ccccc2oc1=O | -50.1%
68 | Cc1ccc(S(=O)(=O)N2CCN(Cc3nc4sc5c(c4c(=O)[nH]3)CCCC5)CC2)cc1 | -21.3%
69 | COc1ccc(CC(=O)N2CC(C)CC(C)C2)cc1OC (centres unmarked) | 5.21%
70 | Cc1nn(C)cc1CN1CCC(n2nccc2NC(=O)CCCc2ccccc2)CC1 | -3.27%
71 | Cc1ccc(C(=O)OCc2nnc(-c3ccccc3)o2)cc1S(=O)(=O)N1CCOCC1 | -26.7%
72 | CCc1ccccc1NC(=O)CC(NCc1ccccc1)C(=O)O (centres unmarked) | 22.5%
73 | Cc1cccc(-c2ncc(CN3CCN(CC(C)C)C(CCO)C3)cn2)c1 (centres unmarked) | -47.9%
74 | CCOC(=O)C(C)On1c(-c2ccccc2)nc2ccc([N+](=O)[O-])cc21 (centres unmarked) | -51.3%
75 | N#Cc1ccc(CN2C(=O)NC3(CCCCCC3)C2=O)cc1 | -32.2%
76 | Cc1ccccc1C(=O)NC1CCN(CC(=O)NCc2ccc(F)cc2)CC1 | -44.2%
77 | O=C(NC1CCCCC1)N1CCN(C(=O)c2ccco2)CC1 | -6.24%
78 | CCn1c(SCC(=O)N2CCOCC2)nc2sc3c(c2c1=O)CCCC3 | -5.19%
79 | N#Cc1ccc(OCC(=O)N2CCN(C(=O)c3ccco3)CC2)cc1 | -71%
80 | Cc1ccc(C(=O)NCCOc2ccc(Cl)cc2)cc1 | 1.42%
81 | O=C1c2ccccc2C2NC(=O)C3(CCCCC3)N12 (centres unmarked) | 7.54%
82 | CCN(CC)CCn1c(N)nc2ccccc21.Cl | 15.4%
83 | CCC(=O)c1ccc(OCC(=O)N2CCN(c3ccccn3)CC2)cc1 | -31.5%
84 | CC(=O)c1cc(C#N)c(Oc2cc(C)cc(C)c2)nc1C | -4.94%
85 | CCOc1ccc(C(=O)Nc2ccccc2C#N)cc1[N+](=O)[O-] | -55.6%
86 | CNC(=O)CSCc1c(F)cccc1Cl | 17.8%
